Screening results deposited in PubChem BioAssay by National Center for Advancing Translational Sciences (NCATS).
Sfp inh: Sfp phosphopantetheinyl transferase inhibition; Biochemical Sfp PPTase activity, qHTS; 310,000 compounds, 3.5% hits; Potency, µM, without a hit: largest response in the series, negative = inhibition, usual class: inhibitors; AID 1490;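 further: the enzyme is Sfp with the accession as filed and its product quenches rhodamine fluorescence; 0% = enzyme reaction without inhibitor and -100% = no enzyme wells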
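Fluorescence-quenching assay with 15 nM Sfp, 5 uM rhodamine-CoA and 12.5 uM BHQ-2-labelled ybbR peptide in pH 7.6 Hepes/MgCl2 buffer. Enzyme was pre-incubated with compound for 15 min at room temperature. Rate was taken from the 30-min fluorescence change (525/598 nm).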
HP1b binding inh: inhibitors of HP1-beta chromodomain binding to methylated histone tails; AID 540317; P83916; 390,000 compounds, 0.56% hits; AlphaScreen HP1-beta / biotin-H3K9me3 peptide binding; Potency, µM (series often up to 114 µM), for the others: at the highest dose activity change, negative = inhibition, actives largely listed as inhibitors; further: nearly all actives have a fitted effect of over 70% in size
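AlphaScreen: HP1-beta (50 nM) preformed 30 min with biotin-H3(1-18)K9me3 peptide (50 nM) in PBS pH 7.4, 0.01% Tween-20. Compound added for 30 min at RT, then streptavidin donor/nickel chelate acceptor beads (10 ug/mL) for 30 min.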
JMJD2A Tudor: JMJD2A Tudor domain (human) inhibition; AlphaScreen JMJD2A-Tudor / H3K4me3 peptide binding; Potency, µM (highest dose often 114 µM), inactives show at the top dose activity change, negative = inhibition, most hits filed as inhibitors; 390,000 compounds, 4.4% hits; O75164; further: on the % scale 0 is the no-effect control and ±100 the full control effect; nearly all actives have a fitted effect of over 50% in size
G9a inh: blocks human histone lysine methyltransferase G9a. G9a H3K9 monomethylation, AlphaScreen, 2 h. Potency, µM (highest dose often 102 µM), inactives show at the highest dose activity, negative = inhibition, most hits filed as inhibitors. 350,000 compounds, 8.8% hits. AID 504332; further: on the % scale 0 is the no-effect control and ±100 the full control effect; nearly all actives have a fitted effect of over 75% in size
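Quantitative HTS format: methyltransferase activity on a biotin-tagged H3K9 peptide is measured by AlphaScreen, using a rabbit anti-monomethyl-H3K9 antibody with streptavidin donor and anti-IgG acceptor beads. Final levels are 20 nM enzyme, 500 nM peptide, 20 uM SAM; 2 h RT.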
BAZ2B block: blocks human BAZ2B. Q9UIF8. AlphaScreen BAZ2B-H3K14Ac peptide displacement. Potency, µM (doses to about 114 µM), inactives show at the highest dose activity change, negative = inhibition, usual class: inhibitors. 360,000 compounds, 4.4% hits. AID 504333; further: on the % scale 0 is the no-effect control and ±100 the full control effect; nearly all actives have a fitted effect of over 60% in size
Target sequence (Q9UIF8 whole entry, looked up): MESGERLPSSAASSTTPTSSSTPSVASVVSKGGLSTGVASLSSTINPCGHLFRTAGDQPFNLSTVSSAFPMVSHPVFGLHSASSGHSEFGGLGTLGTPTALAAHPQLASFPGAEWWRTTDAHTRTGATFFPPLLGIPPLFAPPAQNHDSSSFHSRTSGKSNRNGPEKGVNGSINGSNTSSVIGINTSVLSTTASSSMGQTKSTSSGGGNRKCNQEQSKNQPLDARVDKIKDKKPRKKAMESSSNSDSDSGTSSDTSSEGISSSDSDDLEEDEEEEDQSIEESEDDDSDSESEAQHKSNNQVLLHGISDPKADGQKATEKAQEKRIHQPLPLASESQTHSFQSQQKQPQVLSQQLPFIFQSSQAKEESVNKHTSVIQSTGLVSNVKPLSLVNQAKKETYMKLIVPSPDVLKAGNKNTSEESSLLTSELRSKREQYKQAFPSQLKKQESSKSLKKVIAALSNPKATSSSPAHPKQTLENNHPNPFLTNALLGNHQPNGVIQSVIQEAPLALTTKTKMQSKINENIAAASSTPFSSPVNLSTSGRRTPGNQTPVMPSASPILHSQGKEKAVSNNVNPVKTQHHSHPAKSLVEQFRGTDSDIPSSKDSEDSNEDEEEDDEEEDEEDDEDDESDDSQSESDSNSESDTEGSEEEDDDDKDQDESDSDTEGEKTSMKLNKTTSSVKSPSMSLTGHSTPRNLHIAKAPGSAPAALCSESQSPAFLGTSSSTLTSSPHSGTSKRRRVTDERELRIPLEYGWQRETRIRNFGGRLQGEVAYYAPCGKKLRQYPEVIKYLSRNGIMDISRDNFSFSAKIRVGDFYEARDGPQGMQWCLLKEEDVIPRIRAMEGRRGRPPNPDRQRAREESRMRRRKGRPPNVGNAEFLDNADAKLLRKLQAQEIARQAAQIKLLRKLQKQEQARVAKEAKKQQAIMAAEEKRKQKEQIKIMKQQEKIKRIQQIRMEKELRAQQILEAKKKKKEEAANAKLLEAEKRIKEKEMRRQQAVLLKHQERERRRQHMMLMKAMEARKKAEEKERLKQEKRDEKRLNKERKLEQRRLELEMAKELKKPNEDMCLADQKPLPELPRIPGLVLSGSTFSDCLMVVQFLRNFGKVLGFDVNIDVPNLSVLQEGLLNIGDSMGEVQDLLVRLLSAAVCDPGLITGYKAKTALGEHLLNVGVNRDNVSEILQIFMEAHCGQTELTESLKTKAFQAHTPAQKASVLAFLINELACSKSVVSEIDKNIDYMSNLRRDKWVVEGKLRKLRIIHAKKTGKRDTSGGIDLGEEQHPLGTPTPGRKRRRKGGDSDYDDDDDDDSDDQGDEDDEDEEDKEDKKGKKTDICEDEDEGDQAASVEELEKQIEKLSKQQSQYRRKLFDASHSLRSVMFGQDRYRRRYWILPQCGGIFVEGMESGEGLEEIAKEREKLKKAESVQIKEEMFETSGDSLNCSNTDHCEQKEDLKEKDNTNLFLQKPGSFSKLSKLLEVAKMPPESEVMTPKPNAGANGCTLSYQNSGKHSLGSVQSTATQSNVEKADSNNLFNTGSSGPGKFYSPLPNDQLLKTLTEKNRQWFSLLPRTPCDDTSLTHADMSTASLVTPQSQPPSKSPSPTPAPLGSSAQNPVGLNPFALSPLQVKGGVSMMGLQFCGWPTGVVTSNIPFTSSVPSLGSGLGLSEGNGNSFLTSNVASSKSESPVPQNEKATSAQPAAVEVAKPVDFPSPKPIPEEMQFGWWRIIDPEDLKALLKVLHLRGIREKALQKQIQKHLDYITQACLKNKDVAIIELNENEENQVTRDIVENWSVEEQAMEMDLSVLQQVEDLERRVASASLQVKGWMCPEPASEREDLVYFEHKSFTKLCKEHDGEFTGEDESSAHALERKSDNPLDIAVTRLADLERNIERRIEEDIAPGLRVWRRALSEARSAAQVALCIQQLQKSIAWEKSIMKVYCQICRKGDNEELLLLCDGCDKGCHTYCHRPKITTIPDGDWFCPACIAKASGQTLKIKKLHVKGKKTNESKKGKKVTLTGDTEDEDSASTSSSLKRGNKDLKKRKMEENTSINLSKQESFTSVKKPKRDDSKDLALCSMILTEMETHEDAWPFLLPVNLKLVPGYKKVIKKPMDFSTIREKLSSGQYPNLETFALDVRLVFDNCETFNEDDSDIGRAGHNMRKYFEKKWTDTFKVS
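AlphaScreen displacement of biotin-H3(5-23)K14Ac peptide (50 nM final) from BAZ2B (50 nM final) in PBS pH 7.4, 0.01% Tween-20; complex preformed 30 min RT, then compounds (top 110 uM) 30 min RT, beads 20 min dark.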
The depositor's hits bear a star; ? = inconclusive; · = no result given; [ ] = another dose, or the depositor's remark. A selection: hits, their analogues and other compounds. The true share with any hit is near 12%. The call rests on the fitted dose curve; in most records, active means well fitted curve in the direction sought with a large enough effect; inconclusive means small, poorly fitted or top-dose-only effect, or another doubt; inactive means no such curve, though single readings can be large; an effect the other way counts as inactive or inconclusive. Potency means the concentration at half of the fitted maximal effect.

SMILES	Sfp inh	HP1b binding inh	JMJD2A Tudor	G9a inh	BAZ2B block
CN(C)c1ccc(C(=O)Nc2cccc(-c3nc4cccnc4s3)c2)cc1	·	42%	-8%	-41%[59 µM]	-5%
CCCCN(C/C=C/c1ccccc1OC)Cc1ccccc1	-3%	?	1.3µM*	18µM*	?
O=C(CSc1ccc([N+](=O)[O-])cn1)Nc1ccc2[nH]c(=O)[nH]c2c1	-11%	3%	-10%	32µM*	3%
COc1ccc2[nH]c(C)c(CCN(Cc3cccs3)C(=S)Nc3ccccc3)c2c1	-2%	?	?	?	?
C[n+]1c(/C=C/c2ccc(O)cc2)ccc2ccccc21	-4%	?	-25%	18µM*	-33%
CCC1CCC2(CC1)NC(CO)(CO)CO2 (centres undefined)	15%	22%	-3%	11%[59 µM]	9%
Cc1ccc(S(=O)(=O)NC(=O)CSc2nc3ccccc3s2)cc1	3%	25%	-17%	50µM*	-1%
Oc1ccc(C2Nc3cccc4cccc(c34)N2)c(O)c1	-20%	18µM*	79µM*	45µM*	?
COc1ccccc1NS(=O)(=O)c1cccc(NC(=O)C(C)NC(=O)c2ccco2)c1 (centres undefined)	·	34%	-3%	-34%	3%
CCc1ccc(C(=O)NNC(=S)Nc2ccc(S(N)(=O)=O)cc2)s1	21%	15%	-2%[11.4 µM]	7.9µM*	-2%
COc1ccc(/C=N/NC(=O)c2cc(O)c(O)c(O)c2)cc1Cn1cc([N+](=O)[O-])cn1	-121%	?	10µM*	14µM*	10µM*
CCN(CC)CCCN(C(=O)c1ccccc1C)c1nc(-c2ccc(OC)cc2)cs1	?	-10%	45µM*	-36%[0.501 µM]	50µM*
CCOc1cc(C2C(C(=O)c3ccc(C)o3)=C(O)C(=O)N2CCc2ccccc2)ccc1O (centres undefined)	1%	15%	?	45µM*	?
COc1cc(N=c2ssnc2Cl)cc(OC)c1	1.8µM*	-80%	28µM*	?	45µM*
COc1cccc(-c2cc(C(F)(F)F)n3nc(-c4ccc(C)cc4)cc3n2)c1	·	42%	15%	-3%[59 µM]	?
Cc1ccc(NS(=O)(=O)c2cc([N+](=O)[O-])ccc2NNC(=S)Nc2cc(C)ccc2C)c(C)c1	-72%	?	40µM*	2.5µM*	32µM*
Nc1nncn1C(=O)c1ccc(Cl)cc1Cl	9%	19%	-7%	-2%	3%
CC(=O)N1c2ccc(S(=O)(=O)N3CCC(C(=O)Nc4cccc(F)c4)CC3)cc2CC1C (centres undefined)	23%	4%	-17%	19%	-16%
COc1cc(C2C(C#N)=C(N)Oc3cc(O)ccc32)cc2c1OCO2 (centres undefined)	79µM*	?	2%[11.4 µM]	-2%[59 µM]	-11%
COc1ccc(NC(=O)CSc2nnc(C3CC3)n2C)cc1S(=O)(=O)N1CCOCC1	·	14%	-25%	?	-9%
Cc1nc(NCc2ccco2)c2c(C)c(C)sc2n1	-28%	?	3.2µM*	8.9µM*	28µM*
Cn1c(Cn2c(=O)sc3ccccc32)nnc1SCC(=O)Nc1ccc(F)cc1	5%	67%	8%	1%[59 µM]	1%
Brc1ccc(-n2nc(-c3ccccc3)c3cnc4cc5c(cc4c32)OCO5)cc1	·	47%	-2%	6%[59 µM]	·
O=C(NC(=S)Nc1ccc(C(F)(F)F)cc1)c1csnn1	10%	46%	-3%	?	?
CCOC(=O)C1CCCN(S(=O)(=O)Cc2ccccc2Cl)C1 (centres undefined)	-1%	27%	-2%	·	-4%
SMILES	Sfp inh	HP1b binding inh	JMJD2A Tudor	G9a inh	BAZ2B block
COc1ccccc1-n1cnc2cc(NCc3ccccc3O)ccc21	-4%	?	-21%[11.4 µM]	?	35µM*
CC(C)(C)c1csc(NC(=O)CSc2nc3ccccc3c(=O)[nH]2)n1	5%	7%	-34%	-1%[59 µM]	-11%
COC(=O)CCNC(=O)Cc1ccc(S(=O)(=O)N2CCCCC2)s1	·	-3%	-26%	50µM*	-2%
CCN(CC)S(=O)(=O)c1ccc(OC)c(NC(=O)c2cc3c(=O)n4ccccc4nc3s2)c1	6%	25%	-11%	40µM*	10%
COc1ccc(/C=N/N2CCN(Cc3ccccc3)CC2)cc1	-4%	?	?	-10%[59 µM]	?
Cc1ccc(N2C(=O)NC(NS(=O)(=O)c3ccccc3)(C(F)(F)F)C2=O)cc1 (centres undefined)	1%	-14%	-13%	11%	1%
Cn1c(/N=C/c2ccc3c(c2)OCO3)nc2ccccc21	3%	-4%	-23%	-4%	-3%
Cc1csc(CNc2ncnc3cc(-c4ccc5c(c4)OCO5)ccc23)n1	·	·	56µM*	·	·
CCOC(=O)c1sc(NS(=O)(=O)c2ccccc2)nc1C	14%	24%	-16%	-2%	3%
S=c1nn[nH]c2ccccc12	·	-13%	11µM*	·	·
CCCCn1c(Cc2ccccc2)n[nH]c1=S	?	?	4µM*	13µM*	-3%
Cc1ccc2[nH]c(=O)c(Cc3ccccc3)c(O)c2c1	?	44%	-3%[11.4 µM]	8.9µM*	?
COC(=O)c1ccc(NC(=O)C2C3C=CC(C3)C2C(=O)O)cc1 (centres undefined)	-2%	21%	0%	8%	3%
O=C(Oc1cccc2cccnc12)c1ccc(Br)o1	-16%	29%	-23%	?	50µM*
CC(=O)c1c(N2CCOCC2)nc(=S)n(-c2ccccc2)c1C	-2%	40%	-28%	22%[12.7 µM]	-1%
O=C(CSc1nnc2scc(-c3ccccc3)n12)NCc1ccco1	3%	12%	-6%	79µM*	-35%
COc1ccc(NC(=O)/C=C/c2ccc(Br)o2)cn1	25µM*	?	?	?	?
CC(=O)C1=C(O)C(=O)N(Cc2cccnc2)C1c1ccc(C(C)C)cc1 (centres undefined)	13%	44%	-11%	56µM*	-32%
CC(C)c1cc(=O)n2[nH]c(SCc3ccccc3)nc2n1	8%	68%	-5%	10%	0%
O=C(Nc1ccc2c(c1)oc1ccccc12)c1cccnc1	-1%	20%	12%	2%	4%
COc1ccc(N2CCN(C(c3ccccc3)c3nnc(-c4ccccc4Cl)o3)CC2)cc1 (centres undefined)	·	?	50µM*	13µM*	40µM*
